Data: PubChem BioAssay (EPA / NIEHS)
Where “and” joins values, the source holds several entries; their conditions need not be identical. Equal entries are not always repeated. Inconclusive results are not listed. The source holds several records for some structures; these can differ, active in one and inactive in another. Calls of active or inactive are those of the source. Rule for the calls: active = hit-call score of the fitted dose curve at least 0.9, where 1 is the maximum; inconclusive = response in the unintended direction; inactive = score below 0.9.

experiment: CCTE_Shafer_MEA_dev_active_electrodes_number: CCTE's Neural Network Formation Assay for Number of Active Electrodes, Shafer Lab (AID 2284040);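 for AC50: potency for loss of active electrodes versus DMSO so lower counts are hits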
Description: CCTE_Shafer_MEA_dev assay is conducted using Axion Biosystems 48 well microelectrode array (MEA) plates and Maestro recording system. Each well of the MEA plate contains a grid of 16 microelectrodes embedded in the culture surface. Electrically active cells, such as neurons, can be cultured over the electrodes, and electrical activity in these cells can be recorded extracellularly. The spontaneous firing of neurons is captured from each electrode on a microsecond timescale providing both temporally and spatially precise data. […] The CCTE_Shafer_MEA_dev assay uses primary cultures of rat cortical neurons. Recordings are made on days post-plating 5, 7, 9 and 12. As these cultures mature over time, neural networks develop functional activity and form cohesive networks in which electrical activity can be highly coordinated. CCTE_Shafer_MEA_dev_active_electrodes_number is 1 of 19 assay components of the CCTE_Shafer_MEA_dev assay. It measures the number of electrodes in a well with a mean firing rate of at least 5 spikes (action potential firings) per minute during a recording in a microelectrode array (MEA) using Axion Biosystems Maestro 768 channel amplifier with the AxIS adaptive spike detector. To collapse across multiple recordings made on days post-plating 5, 7, 9 and 12, the trapezoidal area-under-the-curve of the component is calculated.Data from the assay component CCTE_Shafer_MEA_dev_active_electrodes_number was analyzed into 1 assay endpoint. This assay endpoint, CCTE_Shafer_MEA_dev_active_electrodes_number, was analyzed in the negative analysis fitting direction relative to DMSO as the negative control and baseline of activity. Using a type of functional reporter, gain or loss-of-signal activity can be used to understand electrical activity.
On the day prior to culture, each well was coated thoroughly with 150 uL of 0.05% polyethyleneimine (PEI, Sigma Cat P3143) in 50 mM HEPES (Sigma Cat H7523) at a pH of 8. The plate was incubated at 37C for one hour. PEI was rinsed out with 500 uL of sterile water three times. Plates were stored at 4C until the day of culture. This culture was plated at a seeding density of 1.5 x 10^5 cells/well on a 48-well MEA plate, prepared as described above. Cells were administered via a 25 uL media/laminin ([…]; Sigma Cat L2020-1MG) drop directly onto the microelectrode array, as adding the cells with the laminin results in better attachment than pre-coating with laminin. After 2 hours, an additional 475 uL of cortical media was added and the cells returned to the incubator. Exposure starts at day 0 of plating and is continued over twelve days of network development until the experiment is terminated. Cells are fed with fresh medium on DIV 5 and 9, following the recordings on those days. The entire volume of media in the well is exchanged and any vehicle or compound treatment is renewed. Complete details are found in OP-NHEERL/ISTD/SBB/TJS/2015-03-r0 (available on request, email shafer.tim@epa.gov). Measurement of the electrical activity is non-invasive, and recordings can be made from the same plate over multiple different days of the culture. In cortical neurons, this allows for the measurement of extracellular action potentials over the period during which networks form in the MEA plate.

Row | SMILES | outcome | AC50
1 | O=P(Oc1ccccc1)(Oc1ccccc1)Oc1ccccc1 | inactive | –
2 | c1cc2c3c(cccc3c1)CC2 | inactive | –
3 | CCC1(c2ccccc2)C(=O)N=C(O)NC1=O (stereo not drawn) | inactive | –
4 | CC(C)(C)c1ccccc1OP(=O)(Oc1ccccc1)Oc1ccccc1 | inactive | 24.3 µM (active)
5 | CO/N=C(/C(=O)OC)c1ccccc1COc1ccccc1C | – | 0.857 µM (active)
6 | CCOc1ccc(C(C)(C)COCc2cccc(Oc3ccccc3)c2)cc1 | – | 10 µM (active)
7 | CCOP(=S)(OCC)SCSCC | – | 81.3 µM (active) and 23.2 µM (active)
8 | O=C(O)C(F)(OC(F)(F)C(F)(F)C(F)(F)F)C(F)(F)F (stereo not drawn) | inactive | –
9 | O=C(O)C(F)(F)C(F)(F)C(=O)O | inactive | –
10 | OCC(F)(F)OC(F)(F)C(F)(F)OC(F)(F)CO | inactive | –
11 | O=P1(N(CCCl)CCCl)NCCCO1 (stereo not drawn) | inactive | –
12 | C=CC(=O)OCC(F)(F)C(F)F | – | 4.45 µM (active)
13 | OCC(F)(F)OC(F)(F)C(F)(F)OC(F)(F)C(F)(F)OC(F)(F)CO | inactive | –
14 | c1ccc(OP(Oc2ccccc2)Oc2ccccc2)cc1 | inactive | –
15 | ClC1=C(Cl)C2(Cl)C3C(Cl)C(Cl)CC3C1(Cl)C2(Cl)Cl (stereo not drawn) | – | 5.54 µM (active)
16 | OCC(F)(F)OC(F)(F)C(F)(F)OC(F)(F)C(F)(F)OC(F)(F)F | inactive | –
17 | CCCCC(CC)COC(=O)c1c(Br)c(Br)c(Br)c(Br)c1C(=O)OCC(CC)CCCC (stereo not drawn) | inactive | –
18 | CC(O)C(F)(F)C(F)(F)F (stereo not drawn) | inactive | –
19 | O=C(O)C(F)(F)OC(F)(F)C(F)(F)OC(F)(F)C(=O)O | inactive | –
20 | O=C(O)C(F)(F)OC(F)(F)C(F)(F)OC(F)(F)F | inactive | –
21 | CCCCC(CC)COP(=O)(Oc1ccccc1)Oc1ccccc1 (stereo not drawn) | inactive | –
22 | O=S(=O)(c1ccc(O)cc1)c1ccc(O)cc1 | inactive | –
